KKLEB cytotox – CF airway cell cytotoxicity counter-screen; KKLEB CF airway cells viability, ATPlite luminescence, overnight; active compounds read low; cells stimulated with P. aeruginosa culture filtrate; activity change (cytotoxicity), % at 5 µM; actives 0.36% (n = 360,000); AID 602141;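 active = corrected activity change at or below -50% at 5 µM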
EWS-Fli block – blocks EWS/Fli oncoprotein-driven transcription. A673 NR0B1-luciferase reporter, viability-normalised. inhibition, % at 12.6 µM. actives 0.67% (n = 350,000);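 active = mean inhibition of at least 50% after viability correction, with every replicate also passing that limit; inconclusive = mean reaches 50% but only one of two replicates passes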;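 note: firefly luciferase signal divided by Alamar Blue viability fluorescence both relative to DMSO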
HIF-2a block – blocks HIF-2a reporter activity; 786-0 RCC cells HIF-2a reporter, luciferase luminescence, overnight; inhibition, % at 18.8 µM; actives 0.72% (n = 360,000); AID 624352;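 active = inhibition of the luminescence signal of 40% or more relative to plate controls, in a single-dose primary screen at 18.75 µM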
CF NFkB block – blocks PAF-induced NF-kB reporter in cystic fibrosis cells; actives 0.86% (n = 360,000); inhibition, % at 5 µM; KKLEB NF-kB-GFP reporter, GFP fluorescence overnight;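 active = at least 50% inhibition at 5 µM, scaled per plate between neutral and stimulator controls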;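 note: PAF is a Pseudomonas aeruginosa culture filtrate used as stimulus; plate controls were PAF-stimulated DMSO wells for no effect and unstimulated DMSO wells for full effect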
PAX8 reporter – lowers PAX8-driven luciferase in RMG-I cells; RMG-I TPO-luciferase reporter, SteadyGlo, 24 h; inhibition, % at 12.6 µM; AID 652154; actives 1.2% (n = 360,000);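 active = mean replicate inhibition at least 60% with every replicate also reaching 60%; inconclusive = only one of the two criteria is met; inactive = mean below 60% and not all replicates reaching 60%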;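 note: luciferase light reporting Pax8 driven TPO promoter activity; plate controls were median of neutral control wells for no effect and mitoxantrone controls for full effect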
The depositor's hits bear a star; u = inconclusive; x = no result shown; ! = a repeat was not active. Compounds with a hit are over-represented: about 2.1% of the library has one in this group of screens.

SMILES	KKLEB cytotox	EWS-Fli block	HIF-2a block	CF NFkB block	PAX8 reporter
CCOCCCNC(=O)/C(C#N)=C/c1ccccc1F	3	10	15	-14	7
C[C@@H]1CCCCO[C@@H](CN(C)C)[C@H](C)CN([C@@H](C)CO)C(=O)c2cc(NC(=O)Nc3ccccc3)ccc2O1	x	0	x	x	-3
C[C@H](CO)N1C[C@H](C)[C@@H](CN(C)S(=O)(=O)c2ccc(Cl)cc2)OCCCC[C@H](C)Oc2ccc(NS(=O)(=O)c3ccccc3)cc2C1=O	x	7	x	x	76*
CO[C@@H]1CN(C)C(=O)c2ccc(NC(=O)Nc3ccccc3F)cc2OC[C@H](C)N(C)C[C@H]1C	x	-2	x	x	x
COCC(=O)N(C)C[C@@H]1Oc2ncc(-c3ccccc3OC)cc2C(=O)N([C@@H](C)CO)C[C@H]1C	x	-13	x	x	x
COc1cc2cc(c1Cl)N(C)C(=O)CC(OC(=O)C(C)N(C)C(C)=O)C1(C)OC1C(C)C1CC(O)(NC(=O)O1)C(OC)C=CC=C(C)C2 (stereo not given)	-17	28	31	50	74*
COc1cccc(-c2ccc([C@H]3[C@@H](C#N)N(C(=O)c4ccccn4)[C@@H]3CO)cc2)c1	x	-52	x	x	-77
CC(=O)c1ccc(N(C(=O)Cc2c[nH]c3ccccc23)C(C(=O)NC2CCCCC2)c2cccs2)cc1 (stereo not given)	6	x	-76	-8	-13
CN1C(=O)c2cc(NS(=O)(=O)c3ccc(Cl)cc3)ccc2OC[C@@H]2O[C@H](CC(=O)N3CCc4ccccc4C3)CC[C@@H]21	x	8	x	x	61*
C[C@@H]1CN([C@@H](C)CO)C(=O)c2cc(NC(=O)CCC(F)(F)F)ccc2O[C@@H](C)CCCCO[C@H]1CN(C)Cc1ccc(C(F)(F)F)cc1	x	10	x	x	75*
C=CCNC(=S)N/N=C(\C)c1ccccn1	-19	x	11	20	95*
Cc1ccc(C)c2nc3sc(C(=O)N4CCOCC4)c(N)c3cc12	-21	-25	-251	5	-134
Cc1ccc(S(=O)(=O)Nc2cccc3c2O[C@H](CN(C)C(=O)Nc2ccc(C(F)(F)F)cc2)[C@H](C)CN([C@H](C)CO)C3=O)cc1	x	5	x	x	18
CCN1C(=O)C(=Cc2cccc(OC)c2Oc2ccc([N+](=O)[O-])cc2[N+](=O)[O-])SC1=S	-84*	58*	6	88*	38
CN(C)c1ccc(-c2ccnc3c2CC(C)(C(=O)NCc2ccccc2)O3)cc1 (stereo not given)	-5	61*	8	-8	35
CCC(=O)N1CC(=O)N2[C@H](C1)[C@@H](c1ccc(-c3ccccc3F)cc1)[C@@H]2CO	x	-22	x	x	x
C/C(=N\Nc1ncc(Cl)cc1Cl)c1ccccn1	-59*	x	7	23	x
COc1ccc(C(=O)Nc2sc3c(c2C#N)CCN(C(C)=O)C3)cc1	-9	32	-29	-5	4
N#Cc1ccc(-c2ccc([C@H]3[C@@H](CO)N4C(=O)CN(C(=O)C5CCCC5)C[C@@H]34)cc2)cc1	x	-3	x	x	-4
COC(=O)[C@]12CCCCC=C1N(Cc1ccc3c(c1)OCO3)C(=O)[C@H](CC(=O)N1CCN(C(=O)c3ccco3)CC1)C2	x	3	1	x	27
O=C(/C=C/Nc1ccc(Br)cc1F)c1ccccc1	-78*	74*	36	2	-26
Cc1noc(C)c1COC(=O)[C@@H](NC(=O)c1ccccc1)C(C)C	-9	-4	5	9	69*
COC(=O)c1ccc(NCc2cc(O)ccc2O)cc1O	-10	57*	4	29	35
Cc1ccc(S(=O)(=O)N(C)C[C@@H]2OCCCC[C@H](C)Oc3ccc(N(C)C)cc3C(=O)N([C@H](C)CO)C[C@H]2C)cc1	x	-5	x	x	-15
C[C@H]1CN([C@@H](C)CO)C(=O)c2cc(NS(=O)(=O)c3ccc(F)cc3)ccc2O[C@H]1CN(C)CC1CCCCC1	x	8	x	x	-10
SMILES	KKLEB cytotox	EWS-Fli block	HIF-2a block	CF NFkB block	PAX8 reporter
COC(=O)c1sc(N)c(C(=O)OC)c1Cn1ncc(Cl)c(Cl)c1=O	-7	13	9	16	63*
COc1ccc(-c2ccc(SC)nn2)cc1	-12	58*	10	7	-10
CC(=O)Nc1nnc(SCC(=O)N2CCc3ccccc32)s1	8	1	13	1	2
COc1ccc(/C=C2\Cc3ccccc3C2=O)cc1OC	8	-137	-93	-24	-7
O=C(OCc1cccc(Cl)c1)c1cc([N+](=O)[O-])ccc1N1CCOCC1	-20	-7	5	17	74*
O=C(NNc1ccccc1[N+](=O)[O-])Nc1ccc(Cl)c(Cl)c1	19	-1	1	22	-2
CCOC(=O)CSC1=NC(=O)/C(=C/c2ccc(OC)cc2)S1	-29	x	74*	34	x
O=C(Nc1ccc(N2CCCCC2)cc1)c1ccccn1	-77*	x	93*	-5	x
CCCCCN(C(=O)CCC(=O)OCc1ccc(C(C)C)cc1)c1c(N)n(CCCC)c(=O)[nH]c1=O	-54*	15	-5	54*	27
COc1ccc(C(=O)CCS(=O)(=O)c2ccc(C)cc2)cc1OC	8	-2	22	26	96*
Cc1cc(NC(=O)/C=C/c2cccc(F)c2)n(-c2nc3ccccc3[nH]2)n1	-31	26	-22	33	9
CC[N+](CC)(CC)CCOc1ccc(/C=C/c2ccccc2)cc1	-12	7	4	53*	96*
COc1ccc(COC(=O)c2cc([N+](=O)[O-])ccc2N2CCOCC2)cc1F	-23	49	29	55*	96*
CC(=O)Nc1cccc(-c2ccnc3c2CC(C(=O)NCc2cccc(Cl)c2)O3)c1 (stereo not given)	-6	63*	24	-32	34
Cc1ccc(S(=O)(=O)N(C)C[C@@H]2Oc3cc(C#Cc4ccncc4)ccc3S(=O)(=O)N([C@H](C)CO)C[C@@H]2C)cc1	x	28	x	x	78*
CCOc1ccc(N/C=C/C(=O)c2ccccc2)c([N+](=O)[O-])c1	-58*	60*	38	-40	-26
CC(=O)OCC(=O)[C@@]1(OC(C)=O)[C@@H](C)C[C@H]2[C@@H]3C[C@H](F)C4=CC(=O)C=C[C@]4(C)[C@@]3(F)[C@@H](O)C[C@@]21C	31	4	24	77*	12
